# Source: PubChem (National Center for Advancing Translational Sciences (NCATS))
# IL-1B inflam inh – blocks inflammasome-driven IL-1 beta release; THP-1 LPS/ATP IL-1B secretion, AlphaLISA, 16 h; stronger effect = lower value; activity change, % at 57.5 µM; actives 4.7% (n = 360,000); AID 743279; in the data active means activity change below about -50%; inconclusive means mostly about -30% to -49%; further: on the % scale 0 is the no-effect control and ±100 the full control effect
#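 Secreted IL-1B measured by AlphaLISA bead assay after 16 h compound exposure of THP-1 cells; compounds (final up to 57.5 uM) added 1 h before LPS (250 ng/mL) and ATP (1.25 mM) stimulation; lower signal means less secretion.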
# TDP1 cell noCPT – qHTS for Inhibitors of human tyrosyl-DNA phosphodiesterase 1 (TDP1): qHTS in cells in absence of CPT; DT40 Tdp1-/- hTDP1 cells, no CPT, ATP luminescence, 48 h; AID 686978, 2013; actives 15% (n = 420,000); Potency, µM (series often up to 46.2 µM), inactives show at the highest dose activity change, negative = growth inhibition, most hits filed as inhibitors; further: potency means the concentration at half of the fitted maximal effect; on the % scale 0 is the no-effect control and ±100 the full control effect; nearly all actives have a fitted effect of over 55% in size
#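 Stably hTDP1-transfected Tdp1-null chicken DT40 cells were treated with library compounds minus camptothecin and grown for at least 48 hr at 37 °C, after which cellular ATP was quantified by luminescence.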
# DT40 TDP1 CPT – DT40-hTDP1 cell growth loss with CPT | chicken DT40 Tdp1-/-;hTDP1 cells + 20 nM CPT, ATP luminescence, 48 h | Potency, µM (top dose mostly 46.2 µM), for the others: top-dose activity change, negative = growth inhibition, hits mostly inhibitors | actives 12% (n = 420,000) | AID 686979; further: potency means the concentration at half of the fitted maximal effect; on the % scale 0 is the no-effect control and ±100 the full control effect; nearly all actives have a fitted effect of over 55% in size
#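 Chicken DT40 Tdp1-/- cells complemented with human TDP1, 400 cells/well, exposed to compounds plus 20 nM camptothecin for at least 48 h at 37 C; viability read as ATP content by CellTiter-Glo luminescence.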
# SW480 rerep – DNA re-replication induction in SW480 cells. SW480 DNA re-replication, Hoechst DNA content imaging, 48 h. Potency, µM (top dose mostly 46.1 µM), for inactives: at the highest dose re-replication activation, actives largely listed as activators. actives 1.8% (n = 340,000); further: potency means the concentration at half of the fitted maximal effect; % of control where 0% means no effect; nearly all actives have a fitted effect of over 55% in size
#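 Cells (250 per well) received 23 nL compound or DMSO by pin tool and were kept 48 hr at 37 C, 5% CO2. Nuclei were then stained with Hoechst for 40 min and scanned for DNA content.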
# MCF10A rerep – induces DNA re-replication in MCF 10a normal breast cells; MCF 10A DNA re-replication, Hoechst nuclear intensity, 48 h; Potency, µM (series often up to 46.1 µM), inactives show at the top dose activity, positive = re-replication, hits mostly activators; actives 2.9% (n = 350,000); AID 624296; further: potency means the concentration at half of the fitted maximal effect; % of control where 0% means no effect; nearly all actives have a fitted effect of over 50% in size
# BCR signal inh – chronic active BCR signaling inhibition | Potency, µM (doses to about 46.1 µM), for inactives: top-dose activity change, negative = inhibition, most hits filed as inhibitors | ABC-DLBCL IkBa-CBG/CBR reporter, luminescence ratio, 4 h | actives 0.05% (n = 340,000) | AID 493014; active means well fitted inhibition curve with a large enough effect in the signal ratio, with a control signal flat, not every such curve was filed as active; inconclusive means small, poorly fitted or top-dose-only effect, or effect the other way, or a change in a side signal; the % refers to the signal ratio;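 further: potency means the concentration at half of the fitted maximal effect; plate controls were basal doxycycline-induced cells for no effect and cells given 10 µM MG132 for full effect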
#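 Compounds up to 46 uM were incubated four hours with TMD8 cells whose green CBG68 luciferase is fused to IkappaBalpha; red CBR luminescence normalised the signal, and concentration-effect curves were fitted to fusion, red and ratio data.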
# Active calls of the source: *; ? = inconclusive; / = not tested or not shown; [ ] = remark or other dose. Only some compounds are listed: those with a hit (about 19% of all), similar ones and a draw of the others. Unless noted, the call rests on the fitted dose curve; in most records, active means well fitted curve in the direction sought with a large enough effect; inconclusive means small, poorly fitted or top-dose-only effect, or another doubt; inactive means no such curve, though single readings can be large; an effect the other way counts as inactive or inconclusive.
SMILES,IL-1B inflam inh,TDP1 cell noCPT,DT40 TDP1 CPT,SW480 rerep,MCF10A rerep,BCR signal inh
COc1ccc(-n2nc([N+](=O)[O-])c(=NCc3ccc4c(c3)OCO4)n2O)cc1,?,18µM*,?,-1%,-2%,4%
O=c1c2ccccc2nc2c3ccccc3c(NCCN3CCOCC3)nn12,/,/,/,/,/,11%
CC(C)CC(=O)C1CCCN(C(=O)c2ccc3oc(Cc4ccccc4)nc3c2)C1 (configuration not stated),-52*,23µM*,23µM*,-6%,4%,2%
N#Cc1ccccc1OCC(=O)Nc1nc(-c2ccccn2)cs1,82,5.2µM*,2.9µM*,/,/,/
CC(OC(=O)CCCN=C1NS(=O)(=O)c2ccccc21)C(=O)Nc1ccccc1[N+](=O)[O-] (configuration not stated),10,?,?,-5%,1%,-8%
Cc1ccc(Cc2nc3ccccc3nc2SCC(=O)N2CCN(c3ccccc3)CC2)cc1,/,-24%,-16%,/,/,/
COc1ccc(CN2CCOc3ccc(CN4CCN(CCO)CC4)cc3C2)c2ccccc12,/,?,-4%[9.04 µM],/,/,/
O=C(NCCC1=CCCCC1)c1[nH]c(C(F)(F)F)nc1-c1ccccc1,0,?,16µM*,/,/,/
Cc1ccc(CC(=O)NCc2ccc(Cl)cc2)cc1,33,3.7µM*,4.6µM*,0.92µM*,7.3µM*,6%
CCN(CC(=O)NC(C)(C)C)Cc1nc2c(Br)cc(Br)cc2c(=O)[nH]1,-100*,?,?,?,?,-18%
CCOc1ccc(CCNC(=O)COC(=O)c2cccc(S(=O)(=O)N3CCOCC3)c2)cc1OCC,4,-21%,-3%,-99%,-2%,-5%
COc1ccc(NS(=O)(=O)N2CCCCC2)cc1,6,-4%,-19%,-3%,4%,/
Cc1ccnc(NS(=O)(=O)c2ccc(NC(=O)c3cc(=O)c4ccccc4o3)cc2)n1,0,-8%,-16%,-10%,-4%,0%
CCCCn1c(=O)c2c(nc3n2CCCN3Cc2ccccc2)n(C)c1=O,26,23µM*,?,1%,9%,4%
O=C(CSc1ncnc2[nH]ncc12)Nc1nc(-c2ccc(F)c(F)c2)cs1,-68*,21µM*,13µM*,?,?,8%
c1ccc(-c2nc(N3CCCCC3)nc3ccccc23)cc1,0,10%,-23%,?,?,?
O=c1ccc(C(F)(F)F)cn1Cc1cc(=O)n2ccsc2n1,2,0%,6%,-4%,3%,10%
CCOC(=O)c1c(C)[nH]c2c1cc(O)c1ccccc12,-15,?,?,3%,4%,8%
CCCN1CNc2c(c(=O)[nH]c(=S)n2CCc2ccc(OC)cc2OC)C1,/,13µM*,?,/,/,/
Cc1cc(C)cc(NC(=O)N2CCC(CN3CCc4ccccc4C3)CC2)c1,/,13µM*,?,/,/,/
COc1ccc(C(=O)NCCc2sc(-c3ccc(Cl)cc3)nc2C)c(OC)c1,/,?,16µM*,/,/,/
CC1(C(=O)NCc2ccco2)Cc2c(-c3cccc(C(F)(F)F)c3)ccnc2O1 (configuration not stated),57,2.9µM*,2.6µM*,/,/,/
CC(NS(=O)(=O)c1cc2c3c(c1)CCN3C(=O)CC2)c1ccccc1 (configuration not stated),16,1%,-7%,/,/,/
